Assay results taken from PubChem BioAssay (EPA / NIEHS).
Records with an inconclusive call do not appear. Active and inactive are the calls of the source. The calls were made as follows, unless noted: active = hit-call score of the fitted dose curve at least 0.9, where 1 is the maximum; inconclusive = response in the unintended direction; inactive = score below 0.9.

Columns and labels:
[1] = BSK_3C_VCAM1: BioMAP Diversity Plus: 3C Assay for Vascular cell adhesion molecule 1 (VCAM1) Biomarker Activity (AID 2282999; active = hit-call score of the fitted dose curve at least 0.9, where 1 is the maximum; inactive = score below 0.9); details: BioMAP 3C HUVEC, VCAM1 ELISA, cytokine-stimulated; actives raise or lower the signal
Summary of the method: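 HUVEC primary cells, 24 h compound exposure; VCAM-1 by ELISA; gain/loss of signal fitted bidirectionally vs DMSO baseline.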

[2] = BSK_4H_Eotaxin3: BioMAP Diversity Plus: 4H Assay for Eotaxin 3 Biomarker Activity (AID 2283000; active = hit-call score of the fitted dose curve at least 0.9, where 1 is the maximum; inactive = score below 0.9); details: primary human endothelial cells (HUVEC); actives raise or lower the signal
Summary of the method: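 Readout is Eotaxin-3 (CCL26) level by ELISA in primary human umbilical vein endothelial cells harvested 24 h after chemical exposure; activity fitted in both directions against DMSO control.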

[3] = biological target: human Peroxisome Proliferator-activated Receptor delta (PPARd), PPARD (gene 5467) (UniProt Q03181); experiment: ATG_PPARd_TRANS: Attagene TRANS-FACTORIAL HepG2 Assay for human Peroxisome Proliferator-activated Receptor delta (PPARd) (AID 2283002)
Summary of the method: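 HepG2 cells transiently transfected with GAL4-UAS multiplexed reporter units driven by exogenous chimeric NR-GAL4 proteins; 24 h compound exposure. Reporter mRNA measured by RT-PCR, 6-FAM primer extension, HpaI digestion and capillary electrophoresis; gain of signal fitted relative to DMSO.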

[4] = read-out: Intercellular Adhesion Molecule 1 (ICAM1), ICAM1 (gene 3383); experiment: BSK_3C_ICAM1: BioMAP Diversity Plus: 3C Assay for Intercellular Adhesion Molecule 1 (ICAM1) Biomarker Activity (AID 2283003; active = hit-call score of the fitted dose curve at least 0.9, where 1 is the maximum; inactive = score below 0.9); details: primary human endothelial cells (HUVEC); actives raise or lower the signal
Summary of the method: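 Chemicals are dosed onto primary human umbilical vein endothelium (3C system). After 24 h, ICAM-1 is measured by ELISA, and responses are fitted bidirectionally relative to DMSO.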

[5] = biological target: human Retinoic Acid Receptor beta (RARb), RARB (gene 5915) (UniProt P10826); experiment: ATG_RARb_TRANS: Attagene TRANS-FACTORIAL HepG2 Assay for human Retinoic Acid Receptor beta (AID 2283004)
Summary of the method: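 Readout is reporter mRNA induction: RNA reverse-transcribed, PCR-amplified, FAM-labelled, HpaI-cut and resolved by capillary electrophoresis. Transiently transfected HepG2 cells carrying exogenous NR–Gal4 chimeras were dosed for 24 h; activity fitted upward relative to DMSO.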

[6] = biological target: Retinoic acid receptor alpha (Homo sapiens) (UniProt P10276); experiment: ATG_RARa_TRANS: Attagene TRANS-FACTORIAL HepG2 Assay for human Retinoic Acid Receptor alpha (RARa) (AID 2283005);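 as to AC50: potency for increased reporter signal meaning RARa activation over DMSO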
Summary of the method: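 HepG2 transiently transfected with multiplex GAL4-UAS reporter units including a human RARa–GAL4 chimera; 24 h compound exposure. Reporter mRNA quantified by RT-PCR, 6-FAM labeling and capillary electrophoresis; gain of signal versus DMSO.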

[7] = BSK_3C_Proliferation: Cell Proliferation Assessment in the BioMAP Diversity Plus: 3C Assay (AID 2283006; active = hit-call score of the fitted dose curve at least 0.9, where 1 is the maximum; inactive = score below 0.9;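 as to AC50: potency may reflect either rise or fall in cell number versus DMSO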); details: primary human endothelial cells (HUVEC)
Summary of the method: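 Cells (human umbilical vein endothelial, sub-confluent) receive test chemical; after 48 h they are fixed in 10% trichloroacetic acid, stained with 0.1% SRB and read at 560 nm. Activity is referenced to DMSO, fitting increases and decreases.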

[8] = biological target: Peroxisome proliferator-activated receptor gamma (Homo sapiens) (UniProt P37231); experiment: ATG_PPARg_TRANS: Attagene TRANS-FACTORIAL HepG2 Assay for human Peroxisome Proliferator-activated Receptor-gamma (PPARg) (AID 2283007)
Summary of the method: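 HepG2 cells transiently transfected with multiplexed GAL4-UAS reporter units and exogenous chimeric NR-Gal4 proteins; reporter mRNA quantified after 24 h compound exposure by RT-PCR, fluorescent labelling, HpaI digestion and capillary electrophoresis; gain-of-signal fitted versus DMSO baseline.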

[9] = biological target: Nuclear receptor subfamily 1 group I member 2 (Homo sapiens) (UniProt O75469); experiment: ATG_PXR_TRANS: Attagene TRANS-FACTORIAL HepG2 Assay for human Pregnane X Receptor (PXR) (AID 2283008)
Summary of the method: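 Transient HepG2 transfectants carrying multiplexed reporter transcription units; PXR activity read through a Gal4 chimera. 24 h exposure. RT-PCR/CE fluorescence; upward curve fit referenced to DMSO.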

[10] = biological target: human Retinoic Acid Receptor gamma (RARg), RARG (gene 5916) (UniProt P13631); experiment: ATG_RARg_TRANS: Attagene TRANS-FACTORIAL HepG2 Assay for human Retinoic Acid Receptor gamma (RARg) (AID 2283009)
Summary of the method: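 TRANS format measured activity of exogenous NR-GAL4 fusion (RARg) in transfected HepG2 liver cells after 24 h dosing. Induced reporter RNA was detected by RT-PCR/capillary electrophoresis fluorescence, analysed in the positive direction against DMSO.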

[11] = biological target: human RAR-related Orphan Receptor gamma (RORg), RORC (gene 6097) (UniProt P51449); experiment: ATG_RORg_TRANS: Attagene TRANS-FACTORIAL HepG2 Assay for human RAR-related Orphan Receptor gamma (RORg) (AID 2283011)
Summary of the method: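 Transient MRTU transfection of HepG2 (TRANS format, exogenous NR-Gal4 chimera). 24 h dosing. Total RNA → oligo(dT) RT → PCR → 6-FAM labelling → HpaI cut → CE. Gain vs DMSO.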

[12] = biological target: Retinoic acid receptor RXR-alpha (Homo sapiens) (UniProt P19793); experiment: ATG_RXRa_TRANS: Attagene TRANS-FACTORIAL HepG2 Assay for human Retinoid X Receptor alpha (RXRa) (AID 2283012)
Summary of the method: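 Measures exogenous chimeric NR-GAL4 activity in transfected HepG2 liver cells after 24 h of dosing. Induced reporter mRNA was detected by RT-PCR with capillary electrophoresis, and gain of signal was analysed against DMSO.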

[13] = biological target: human Thyroid Receptor alpha (THRa1), THRA (gene 7067) (UniProt P10827); experiment: ATG_THRa1_TRANS: Attagene TRANS-FACTORIAL HepG2 Assay for human Thyroid Receptor alpha (THRa1) (AID 2283014)
Summary of the method: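 Transient HepG2 transfection, NR-Gal4 chimera driving GAL4-UAS reporters; 24 h compound exposure; total RNA, oligo(dT) RT, PCR, fluorescent primer extension, capillary electrophoresis. Upward direction vs DMSO control.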

[14] = read-out: E-selectin (Homo sapiens) (UniProt P16581); experiment: BSK_3C_Eselectin: BioMAP Diversity Plus: 3C Assay for Eselectin Biomarker Activity (AID 2283015; active = hit-call score of the fitted dose curve at least 0.9, where 1 is the maximum; inactive = score below 0.9); details: primary human endothelial cells (HUVEC); actives raise or lower the signal
Summary of the method: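 HUVEC, 3C stimulation; compound exposure 24 h; E-selectin by ELISA; gain- or loss-of-signal fitted bidirectionally vs DMSO baseline.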

[15] = read-out: Interleukin-1 alpha (IL1a), IL1A (gene 3552); experiment: BSK_BE3C_IL1a: BioMAP Diversity Plus: BE3C Assay for Interleukin-1 alpha (IL1a) Biomarker Activity (AID 2283016; active = hit-call score of the fitted dose curve at least 0.9, where 1 is the maximum; inactive = score below 0.9); details: primary human bronchial epithelial cells; actives raise or lower the signal
Summary of the method: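 Signal from IL-1a ELISA, taken 24 h after chemical dosing of human bronchial epithelial cells, is compared with DMSO as baseline using bidirectional curve fitting.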

[16] = read-out: Monocyte Chemoattractant Protein-1 (MCP1), CCL2 (gene 6347); experiment: BSK_3C_MCP1: BioMAP Diversity Plus: 3C Assay for Monocyte Chemoattractant Protein-1 (MCP1) Biomarker Activity (AID 2283017; active = hit-call score of the fitted dose curve at least 0.9, where 1 is the maximum; inactive = score below 0.9); details: primary human endothelial cells (HUVEC); actives raise or lower the signal
Summary of the method: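 HUVEC, 3C system; 24 h chemical exposure; MCP-1 by ELISA; bidirectional curve fit vs DMSO baseline.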

[17] = read-out: Monocyte Chemoattractant Protein-1 (MCP1), CCL2 (gene 6347); experiment: BSK_4H_MCP1: BioMAP Diversity Plus: 4H Assay for Monocyte Chemoattractant Protein-1 (MCP1) Biomarker Activity (AID 2283018; active = hit-call score of the fitted dose curve at least 0.9, where 1 is the maximum; inactive = score below 0.9); details: primary human endothelial cells (HUVEC); actives raise or lower the signal
Summary of the method: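 Endothelial cells from umbilical vein were treated with test chemical, then after 24 h MCP-1 levels were quantified by ELISA; endpoint values came from bidirectional fitting with DMSO as baseline of activity.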

[18] = biological target: human Retinoid X Receptor beta (RXRb), RXRB (gene 6257) (UniProt P28702); experiment: ATG_RXRb_TRANS: Attagene TRANS-FACTORIAL HepG2 Assay for human Retinoid X Receptor beta (RXRb) (AID 2283013)
Summary of the method: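 Chimeric receptor-Gal4 activity was assessed in transiently transfected human HepG2 cells after 24 h exposure. Transcripts from GAL4-UAS reporters were quantified by fluorescent RT-PCR and capillary electrophoresis, with DMSO as negative control and baseline.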

[19] = biological target: human RAR-related Orphan Receptor beta (RORb), RORB (gene 6096) (UniProt Q92753); experiment: ATG_RORb_TRANS: Attagene TRANS-FACTORIAL HepG2 Assay for human RAR-related Orphan Receptor beta (RORb) (AID 2283010)
Summary of the method: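 Transfect HepG2 with multiple GAL4-UAS reporter transcription units; dose chemicals for 24 h; isolate RNA, reverse-transcribe and PCR-amplify reporter sequences; label, digest and resolve fragments by capillary electrophoresis; fit increases relative to DMSO.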

Measured: AC50

human Thyroid Receptor alpha (THRa1), THRA (gene 7067), sequence (P10827 whole entry, looked up, the tested form may be a part): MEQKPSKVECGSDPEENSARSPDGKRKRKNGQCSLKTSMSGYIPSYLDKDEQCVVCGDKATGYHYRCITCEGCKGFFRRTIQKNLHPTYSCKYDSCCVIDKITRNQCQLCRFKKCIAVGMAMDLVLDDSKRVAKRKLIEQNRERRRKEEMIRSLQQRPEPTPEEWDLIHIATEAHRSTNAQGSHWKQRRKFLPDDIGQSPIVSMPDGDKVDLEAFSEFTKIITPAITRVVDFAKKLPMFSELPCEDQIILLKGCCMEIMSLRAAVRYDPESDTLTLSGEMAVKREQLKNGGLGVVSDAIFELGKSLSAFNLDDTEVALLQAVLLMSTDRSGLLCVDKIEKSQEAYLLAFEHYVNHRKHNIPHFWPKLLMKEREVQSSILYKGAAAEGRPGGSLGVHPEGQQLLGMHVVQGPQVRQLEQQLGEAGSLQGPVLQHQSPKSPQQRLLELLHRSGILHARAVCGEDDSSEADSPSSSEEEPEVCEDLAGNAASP
human Retinoic Acid Receptor beta (RARb), RARB (gene 5915), sequence (P10826 whole entry, looked up, the tested form may be a part): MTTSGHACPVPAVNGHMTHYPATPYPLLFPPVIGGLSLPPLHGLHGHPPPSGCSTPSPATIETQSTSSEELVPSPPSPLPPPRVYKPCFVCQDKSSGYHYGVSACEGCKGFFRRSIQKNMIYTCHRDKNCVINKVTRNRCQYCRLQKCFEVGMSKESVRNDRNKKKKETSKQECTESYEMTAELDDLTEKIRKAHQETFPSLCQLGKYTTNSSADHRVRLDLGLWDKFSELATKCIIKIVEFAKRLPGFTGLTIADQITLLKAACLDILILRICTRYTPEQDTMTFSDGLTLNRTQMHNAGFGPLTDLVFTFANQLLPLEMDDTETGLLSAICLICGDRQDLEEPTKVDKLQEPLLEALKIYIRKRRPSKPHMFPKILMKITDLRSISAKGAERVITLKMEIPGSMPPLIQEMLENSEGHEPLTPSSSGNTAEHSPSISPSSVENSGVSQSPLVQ
human Peroxisome Proliferator-activated Receptor delta (PPARd), PPARD (gene 5467), sequence (Q03181 whole entry, looked up, the tested form may be a part): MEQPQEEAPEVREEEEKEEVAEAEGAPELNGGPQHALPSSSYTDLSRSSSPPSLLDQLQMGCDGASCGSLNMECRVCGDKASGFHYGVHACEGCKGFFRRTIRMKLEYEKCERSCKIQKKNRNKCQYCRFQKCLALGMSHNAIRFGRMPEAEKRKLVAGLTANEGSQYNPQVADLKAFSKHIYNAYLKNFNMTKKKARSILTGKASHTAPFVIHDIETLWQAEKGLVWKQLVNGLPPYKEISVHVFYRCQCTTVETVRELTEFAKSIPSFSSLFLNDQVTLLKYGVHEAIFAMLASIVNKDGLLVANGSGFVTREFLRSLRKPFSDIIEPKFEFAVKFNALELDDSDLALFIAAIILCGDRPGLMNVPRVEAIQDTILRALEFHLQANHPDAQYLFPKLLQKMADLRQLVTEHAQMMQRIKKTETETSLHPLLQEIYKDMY
Peroxisome proliferator-activated receptor gamma (Homo sapiens), sequence (P37231 whole entry, looked up, the tested form may be a part): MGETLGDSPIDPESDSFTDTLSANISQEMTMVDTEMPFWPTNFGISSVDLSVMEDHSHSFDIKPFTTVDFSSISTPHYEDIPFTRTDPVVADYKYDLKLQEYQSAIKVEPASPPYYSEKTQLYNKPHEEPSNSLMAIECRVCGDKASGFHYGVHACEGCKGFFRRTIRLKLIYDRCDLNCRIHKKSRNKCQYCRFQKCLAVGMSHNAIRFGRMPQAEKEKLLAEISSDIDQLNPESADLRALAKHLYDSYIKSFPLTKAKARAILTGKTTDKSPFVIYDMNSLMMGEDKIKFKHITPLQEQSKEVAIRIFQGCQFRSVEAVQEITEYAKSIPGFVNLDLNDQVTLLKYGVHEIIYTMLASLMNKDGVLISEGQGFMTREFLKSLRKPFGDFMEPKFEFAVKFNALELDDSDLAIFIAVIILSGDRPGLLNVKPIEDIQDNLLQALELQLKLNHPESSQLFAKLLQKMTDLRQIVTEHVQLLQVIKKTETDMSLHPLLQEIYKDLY
human RAR-related Orphan Receptor gamma (RORg), RORC (gene 6097), sequence (P51449 whole entry, looked up, the tested form may be a part): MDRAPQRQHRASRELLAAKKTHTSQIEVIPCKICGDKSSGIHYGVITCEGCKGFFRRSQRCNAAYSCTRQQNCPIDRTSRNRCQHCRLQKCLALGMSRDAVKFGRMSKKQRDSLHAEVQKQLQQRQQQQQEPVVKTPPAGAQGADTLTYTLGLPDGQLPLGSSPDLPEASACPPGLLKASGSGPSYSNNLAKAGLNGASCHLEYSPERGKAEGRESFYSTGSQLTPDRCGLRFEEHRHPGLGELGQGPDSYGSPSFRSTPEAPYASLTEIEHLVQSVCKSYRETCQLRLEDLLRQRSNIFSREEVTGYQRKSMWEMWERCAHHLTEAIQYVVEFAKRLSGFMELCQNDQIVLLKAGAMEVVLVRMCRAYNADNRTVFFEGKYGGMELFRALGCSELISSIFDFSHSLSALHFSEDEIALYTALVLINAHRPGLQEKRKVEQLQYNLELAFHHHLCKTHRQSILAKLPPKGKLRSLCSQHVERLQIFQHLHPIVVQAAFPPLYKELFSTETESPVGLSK
E-selectin (Homo sapiens), sequence (P16581 whole entry, looked up): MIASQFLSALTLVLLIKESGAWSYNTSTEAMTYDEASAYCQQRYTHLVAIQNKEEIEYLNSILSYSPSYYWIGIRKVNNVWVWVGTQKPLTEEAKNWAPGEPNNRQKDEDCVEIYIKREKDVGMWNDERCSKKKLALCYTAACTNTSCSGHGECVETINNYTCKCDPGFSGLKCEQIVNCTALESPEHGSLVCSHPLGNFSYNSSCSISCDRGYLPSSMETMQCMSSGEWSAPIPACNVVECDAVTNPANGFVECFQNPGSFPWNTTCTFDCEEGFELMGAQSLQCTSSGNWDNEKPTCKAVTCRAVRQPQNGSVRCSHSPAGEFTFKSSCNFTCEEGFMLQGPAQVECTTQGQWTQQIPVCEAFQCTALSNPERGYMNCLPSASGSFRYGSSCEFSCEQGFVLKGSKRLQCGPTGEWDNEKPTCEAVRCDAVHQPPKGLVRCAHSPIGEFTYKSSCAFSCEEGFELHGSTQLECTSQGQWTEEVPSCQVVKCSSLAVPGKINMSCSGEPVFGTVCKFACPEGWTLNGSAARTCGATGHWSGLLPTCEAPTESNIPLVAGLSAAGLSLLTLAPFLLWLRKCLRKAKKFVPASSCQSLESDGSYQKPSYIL
human Retinoic Acid Receptor gamma (RARg), RARG (gene 5916), sequence (P13631 whole entry, looked up, the tested form may be a part): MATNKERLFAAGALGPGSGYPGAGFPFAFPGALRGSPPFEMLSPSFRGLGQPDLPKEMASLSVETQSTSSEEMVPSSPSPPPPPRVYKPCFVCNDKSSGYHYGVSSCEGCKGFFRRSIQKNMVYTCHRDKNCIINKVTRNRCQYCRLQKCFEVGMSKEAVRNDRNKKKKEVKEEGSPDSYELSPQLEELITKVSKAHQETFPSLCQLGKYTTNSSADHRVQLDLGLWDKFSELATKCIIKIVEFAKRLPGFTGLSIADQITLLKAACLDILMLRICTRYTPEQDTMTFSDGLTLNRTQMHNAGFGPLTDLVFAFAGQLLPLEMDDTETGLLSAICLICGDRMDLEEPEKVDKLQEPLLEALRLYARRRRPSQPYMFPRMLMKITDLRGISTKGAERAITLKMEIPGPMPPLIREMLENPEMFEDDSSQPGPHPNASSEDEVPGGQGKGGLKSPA
Retinoic acid receptor RXR-alpha (Homo sapiens), sequence (P19793 whole entry, looked up, the tested form may be a part): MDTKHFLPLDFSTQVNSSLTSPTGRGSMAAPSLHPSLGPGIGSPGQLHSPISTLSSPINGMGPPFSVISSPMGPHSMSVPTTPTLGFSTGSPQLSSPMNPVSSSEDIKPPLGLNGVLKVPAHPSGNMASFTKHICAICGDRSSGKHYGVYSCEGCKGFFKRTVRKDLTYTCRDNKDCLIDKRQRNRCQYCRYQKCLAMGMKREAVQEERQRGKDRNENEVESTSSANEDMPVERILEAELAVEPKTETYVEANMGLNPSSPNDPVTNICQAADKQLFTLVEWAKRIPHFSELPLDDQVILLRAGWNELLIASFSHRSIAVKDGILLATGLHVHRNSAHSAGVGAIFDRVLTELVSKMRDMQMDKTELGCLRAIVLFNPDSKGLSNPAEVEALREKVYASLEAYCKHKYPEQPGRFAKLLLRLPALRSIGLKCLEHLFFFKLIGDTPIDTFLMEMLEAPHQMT
human RAR-related Orphan Receptor beta (RORb), RORB (gene 6096), sequence (Q92753 whole entry, looked up, the tested form may be a part): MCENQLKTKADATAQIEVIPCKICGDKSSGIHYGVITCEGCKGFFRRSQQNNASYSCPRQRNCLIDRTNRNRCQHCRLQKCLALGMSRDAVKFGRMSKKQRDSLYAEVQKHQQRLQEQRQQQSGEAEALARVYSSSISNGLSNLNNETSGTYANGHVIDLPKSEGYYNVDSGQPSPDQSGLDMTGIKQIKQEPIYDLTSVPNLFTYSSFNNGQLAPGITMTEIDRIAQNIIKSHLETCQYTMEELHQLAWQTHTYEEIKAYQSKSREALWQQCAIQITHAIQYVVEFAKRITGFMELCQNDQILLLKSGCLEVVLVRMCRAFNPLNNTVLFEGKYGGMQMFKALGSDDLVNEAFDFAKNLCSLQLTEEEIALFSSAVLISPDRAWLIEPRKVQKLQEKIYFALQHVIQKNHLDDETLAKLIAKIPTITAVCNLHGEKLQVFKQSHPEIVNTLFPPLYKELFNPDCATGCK
human Retinoid X Receptor beta (RXRb), RXRB (gene 6257), sequence (P28702 whole entry, looked up, the tested form may be a part): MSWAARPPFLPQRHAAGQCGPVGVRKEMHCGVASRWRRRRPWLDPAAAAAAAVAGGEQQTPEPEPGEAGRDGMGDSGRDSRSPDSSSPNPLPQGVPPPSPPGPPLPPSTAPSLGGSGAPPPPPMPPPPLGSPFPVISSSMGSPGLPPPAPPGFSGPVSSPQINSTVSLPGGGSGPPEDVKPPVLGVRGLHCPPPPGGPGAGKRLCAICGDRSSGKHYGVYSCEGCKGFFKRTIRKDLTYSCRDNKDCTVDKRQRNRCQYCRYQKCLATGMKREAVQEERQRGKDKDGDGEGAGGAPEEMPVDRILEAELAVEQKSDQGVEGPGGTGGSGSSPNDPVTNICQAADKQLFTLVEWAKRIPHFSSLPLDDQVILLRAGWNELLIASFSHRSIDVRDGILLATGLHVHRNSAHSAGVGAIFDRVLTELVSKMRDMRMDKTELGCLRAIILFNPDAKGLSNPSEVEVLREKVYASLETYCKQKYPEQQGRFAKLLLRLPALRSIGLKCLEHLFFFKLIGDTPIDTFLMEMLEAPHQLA

CCOC(=O)COc1cc(-c2nn(C)c(OC(F)F)c2Cl)c(F)cc1Cl
active: [7] 15.5 µM | [9] 29.6 µM | [17] 10.1 µM
not listed: [18] | [19]
inactive: all other assays above

CON=C(C(=O)OC)c1ccccc1CON=C(C)c1cccc(C(F)(F)F)c1
active: [2] 2.78 µM | [7] 1.58 µM | [8] 50 µM | [14] 2.35 µM | [16] 3.3 µM | [17] 2.81 µM
not listed: [11] | [18] | [19]
inactive: all other assays above

C#CCC1=C(C)C(OC(=O)C2C(C=C(C)C)C2(C)C)CC1=O (stereo not drawn)
active: [7] 28.8 µM | [8] 28 µM | [9] 3.12 µM | [14] 36 µM | [16] 32.2 µM | [17] 20.6 µM
not listed: [11] | [13] | [19]
inactive: all other assays above

FC(F)C(F)(F)OCC(Cn1cncn1)c1ccc(Cl)cc1Cl (stereo not drawn)
active: [2] 28.4 µM | [6] 13.2 µM | [7] 20 µM | [17] 23.2 µM
not listed: [11] | [18] | [19]
inactive: all other assays above

CCOP(=O)(NC(C)C)Oc1ccc(SC)c(C)c1 (stereo not drawn)
active: [8] 32.3 µM
not listed: [13]
inactive: all other assays above

CNC(=O)Oc1cccc2c1OC(C)(C)O2
active: [1] 28.5 µM | [2] 20 µM | [14] 27.3 µM
inactive: [3] | [4] | [7] | [8] | [9] | [19] | [15] | [16] | [17]

CC(C1CC1)C(O)(Cn1cncn1)c1ccc(Cl)cc1 (stereo not drawn)
not listed: [13]
inactive: all other assays above
